# Experimental data taken from PubChem BioAssay (Tox21).
# Results filed as inconclusive are left out. Where a call stands in place of a potency, no number is given. Unmarked numbers belong to inactive results. Active and inactive are the calls of the source. The call rests on the fitted dose curve; in most records, active means well fitted activation curve with a large enough effect in the repeat runs; inconclusive means weak or mixed curves, or effect the other way; inactive means no such curve, though single readings can be large or run the other way.
# Assay: qHTS assay to identify small molecule agonists of the retinoic acid receptor (RAR) signaling pathway (AID 1159553)
# Conditions: C3RL4 RARE luciferase reporter, agonist, 6 h; series mostly up to 73.3 µM
# Text: National Center for Advancing Translational Sciences [NCATS] NIH Chemical Genomics Center [NCGC] U.S. Environmental Protection Agency [EPA] National Institutes of Environmental Health Sciences [NIEHS] National Toxicology Program [NTP] Assay overview: All-trans Retinoic acid (atRA) is the potent natural metabolite of retinol and plays an important role in normal embryonic development and maintenance of cellular phenotype in adult animals. atRA is the activating ligand for the retinoic acid receptors (RARs) which form heterodimers with retinoid X receptors (RXRs) on the retinoic acid response element (RARE). Through activation of the RAR/RXRs nuclear receptors, atRA regulates the transcription of a large number of protein-coding genes and regulatory RNAs. Intracellular levels of atRA are controlled by the retinol signaling pathway (RSP) that regulates the biosynthesis and catabolism of atRA to maintain physiological levels. Chemicals that interfere with the RSP can cause abnormal intracellular levels of atRA and therefore are potential developmental toxicants. To assess compounds for the potential adverse effect on embryonic development through interfering with retinol signaling, a cell-based RARE luciferase reporter gene assay was used. C3RL4 cell line (OARSA/CFSAN/FDA, Laurel, MD) was used to screen Tox21 10K compound library for identifying activators of the RSP.
# Assay Protocol Summary: C3RL4 cells were seeded at 1,000/well in 5 uL of assay medium into white solid 1,536-well tissue culture plates (Greiner Bio-One North America Inc. Monroe, NC) using a Multidrop Combi (Thermo Scientific, Waltham, MA) dispenser. After incubation at 37 C and 5% CO2 for an overnight, 23 nL of compounds dissolved in DMSO, positive control or DMSO only were transferred by a Pintool station (Kalypsys, San Diego, CA). After 6 hr incubation at 37 C and 5% CO2, 5 uL of Amplite Luciferase reagent (AAT Bioquest Inc. Sunnyvale, CA) was added to each assay plate using a Flying Reagent Dispenser (FRD) (Aurora Discovery, San Diego, CA). Luminescence was quantified on a ViewLux plate reader (PerkinElmer, Waltham, MA) after 30 min incubation at room temperature.
# Potency means the concentration at half of the fitted maximal effect.
SMILES,Potency,activation
CC(C)C(C)(N)C#N (stereo not given),inactive,–
O=C(O)CBr,inactive,–
C1CN2CCC1CC2,inactive,–
CC(C)NCC(O)c1ccc([N+](=O)[O-])cc1 (stereo not given),inactive,–
COc1cccc([C@@]2(O)CCCC[C@@H]2CN(C)C)c1,inactive,–
S=C=S,inactive,–
Clc1ccc(C(Cl)(Cl)Cl)cn1,inactive,–
CC(C)(C)C(=O)Cl,inactive,–
COC1=CC(=O)O[C@@H](/C=C/c2ccccc2)C1,24.7 µM (active),–
OCC(Cl)CCl (stereo not given),inactive,–
C[N+]1(C)CCCCC1,inactive,–
CC(C)[N+](C)(CCC(C(N)=O)(c1ccccc1)c1ccccc1)C(C)C,inactive,–
COc1cc(CCN)cc(OC)c1OC,inactive,–
Oc1ccc2c3c1O[C@H]1[C@@H](O)C=C[C@H]4[C@@H](C2)NCC[C@@]341,inactive,–
CC[C@@H](CO)NC(=O)[C@@H]1C=C2c3cccc4[nH]cc(c34)C[C@H]2N(C)C1,inactive,–
CCN[C@@H](C)Cc1cccc(C(F)(F)F)c1,inactive,–
N#CN,inactive,–
Cc1ccc(Cl)c(O)c1,inactive,–
COc1ccc(C=O)cc1O,inactive,–
COC[C@@H](NC(C)=O)C(=O)NCc1ccccc1,inactive,–

SMILES,Potency,activation
[O-][Br+2]([O-])O,inactive,–
Cc1ccc2cc(C)ccc2c1,inactive,–
Clc1nc(Cl)nc(Nc2ccccc2Cl)n1,inactive,–
ClCC1CO1 (stereo not given),inactive,–
COP(=O)(O)OC,inactive,–
CCCCOC(C)=O,inactive,–
Cc1cccc2sc3nncn3c12,inactive,–
O=C1CC(=O)NC(=O)N1,inactive,–
ClCCCCCCCl,inactive,–
CCNc1nc(Cl)nc(NC(C)(C)C)n1,inactive,–
C/C=C/CC#N,inactive,–
Brc1c(Br)c(Br)c(Br)c(Br)c1Br,–,-2.33% [at 8.36 µM]
ClCCN1CCCC1,inactive,–
CCCCCCC(=O)CCCCCC/C=C/C[C@@H](O)[C@H](O)[C@@](N)(CO)C(=O)O,inactive,–
CCOC(=O)N(C)N=O,inactive,–
CN(CCO)CCO,inactive,–
CCCC(C)C1(CC)C(=O)N=C(S)NC1=O (stereo not given),inactive,–
Nc1c(Cl)c(F)nc(OCC(=O)O)c1Cl,inactive,–
O=[N+]([O-])CCO,inactive,–
NNCc1ccccc1,2.48 µM (active),–
